From PubChem BioAssay
DT40 TDP1 CPT = growth inhibition of DT40 Tdp1-/-;hTDP1 cells with camptothecin (screen for TDP1 inhibitors); Potency, µM (titrated, usually from 46.2 µM), usual class: inhibitors; 420,000 tested, 12% active; chicken DT40 Tdp1-/-;hTDP1 cells + 20 nM CPT, ATP luminescence, 48 h; AID 686979; further: nearly all actives have a fitted effect of over 55% in size
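Chicken DT40 Tdp1-/- cells complemented with human TDP1, 400 cells/well, exposed to compounds plus 20 nM camptothecin for at least 48 h at 37 C; viability read as ATP content by CellTiter-Glo luminescence.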
TDP1 inh = TDP1 (human) enzyme inhibition. recombinant TDP1, AlphaScreen DNA substrate cleavage. 350,000 tested, 0.28% active. Potency, µM (top dose mostly 130 µM), usual class: inhibitors. Q9NUW8; further: nearly all actives have a fitted effect of over 40% in size
Target sequence (Q9NUW8 whole entry, looked up): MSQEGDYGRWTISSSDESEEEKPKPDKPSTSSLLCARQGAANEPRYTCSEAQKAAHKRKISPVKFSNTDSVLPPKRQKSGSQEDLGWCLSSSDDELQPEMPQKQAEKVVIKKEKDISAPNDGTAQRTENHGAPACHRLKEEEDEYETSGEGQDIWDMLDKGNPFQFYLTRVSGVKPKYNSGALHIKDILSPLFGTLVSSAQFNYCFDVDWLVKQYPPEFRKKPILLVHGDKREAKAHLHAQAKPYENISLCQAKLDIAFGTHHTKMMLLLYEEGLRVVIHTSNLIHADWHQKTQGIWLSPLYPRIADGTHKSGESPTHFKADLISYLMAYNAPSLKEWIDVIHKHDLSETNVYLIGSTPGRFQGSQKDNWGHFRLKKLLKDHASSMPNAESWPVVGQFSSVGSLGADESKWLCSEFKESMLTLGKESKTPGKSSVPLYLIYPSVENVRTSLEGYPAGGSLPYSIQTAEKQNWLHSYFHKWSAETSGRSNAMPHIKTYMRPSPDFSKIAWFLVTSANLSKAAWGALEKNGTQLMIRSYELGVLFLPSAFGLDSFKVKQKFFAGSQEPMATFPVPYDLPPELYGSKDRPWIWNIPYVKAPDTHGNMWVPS
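Recombinant human Tdp1 (E. coli-expressed, 1 nM final) preincubated with compounds 15 min at room temperature, then 5'-biotin/3'-phosphotyrosine-FITC DNA substrate (15 nM final) added for 5 min. AlphaScreen beads (10 ug/ml final) added 10 min; cleavage lowers signal.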
Six1-Eya2 blk = blocks human Six1 binding to Eya2; 360,000 tested, 0.56% active; activity change, % (no concentration beside the values); AlphaScreen GST-Six1/His-Eya2 binding, biochemical; hits give low values; in the data active means activity change below about -65%; inconclusive means mostly about -30% to -63%
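AlphaScreen luminescence read after one hour at 37 °C in darkness. Pin-transferred compounds met GST-Six1 and His-Eya2 protein (5X stock 250 nM/500 nM) plus glutathione donor and Ni-chelate acceptor beads (5X, 50 ug/mL).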
DT40 TDP1 no CPT = qHTS for Inhibitors of human tyrosyl-DNA phosphodiesterase 1 (TDP1): qHTS in cells in absence of CPT | DT40 Tdp1-/- hTDP1 cells, no CPT, ATP luminescence, 48 h | Potency, µM (titrated, usually from 46.2 µM), usual class: inhibitors | 420,000 tested, 15% active; further: nearly all actives have a fitted effect of over 55% in size
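Growth kinetics read by CellTiter-Glo luminescence after ≥48 hr at 37 °C. Cells: DT40 Tdp1-/- stably carrying human TDP1, 400 per well, compound exposure in the absence of CPT (DMSO vehicle).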
IL-1B inflam inh = inflammasome signaling inhibition, IL-1 beta readout; THP-1 LPS/ATP IL-1B secretion, AlphaLISA, 16 h; hits give low values; activity change, % at 57.5 µM; 360,000 tested, 4.7% active; in the data active means activity change below about -50%; inconclusive means mostly about -30% to -49%
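THP-1 cells pretreated 1 hr with compounds (up to 57.5 uM final), then stimulated with LPS (250 ng/mL final) plus ATP (1.25 mM final); secreted IL-1B measured by AlphaLISA after 16 hr, decreased signal indicating inhibition.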
CtBP-E1A inh = CtBP/E1A binding inhibition; activity change, % (test concentration not listed); AlphaScreen GST-E1A/His-CtBP binding, 1536-well; hits give low values; AID 651724; 340,000 tested, 0.49% active; in the data active means activity change below about -65%; inconclusive means mostly about -30% to -63%
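Steps: dispense buffer (Tris pH 8.0, NaCl 300 mM, TCEP 1 mM, BSA, Tween 20); add 5X protein mix (GST-E1A, His-CtBP, 125 nM each); pin 23 nL compound; 2 h at 37 °C, dark; add 5X beads (50 ug/mL); 1 h; read.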
A number is an active result; – = inactive; ? = inconclusive; · = no result given; ! = a repeat was not active. Sampled rows, rich in hits. Any-hit rate of the full collection: about 18%. Unless noted, the call rests on the fitted dose curve; in most records, active means well fitted curve in the direction sought with a large enough effect; inconclusive means small, poorly fitted or top-dose-only effect, or another doubt; inactive means no such curve, though single readings can be large; an effect the other way counts as inactive or inconclusive.

SMILES | DT40 TDP1 CPT | TDP1 inh | Six1-Eya2 blk | DT40 TDP1 no CPT | IL-1B inflam inh | CtBP-E1A inh
C[C@H](CO)N1C[C@H](C)[C@H](CN(C)C(=O)Nc2cccc3ccccc23)Oc2c(NC(=O)c3ccc(-c4nccs4)cc3)cccc2C1=O | ? | – | – | ? | – | –
CN1CCN(c2cn[nH]c(=O)c2Cl)CC1 | – | – | – | – | – | –
C=C(C=O)CC1CC(O)[C@]2(C)OC3CC4OC5C[C@]6(C)O[C@]7(C)CCC8OC9C[C@]%10(C)OC%11C(C)=CC(=O)OC%11CC%10OC9C[C@@H](C)C8OC7CC6O[C@]5(C)CC5OC5C4OC3CC2O1 (some centres undefined) | 0.411µM | – | – | 0.366µM | -104.3 | –
COC(=O)C(O)(c1ccc(NC(=S)NC(=O)c2ccc(Cl)cc2Cl)cc1)C(F)(F)F (centres undefined) | ? | – | – | 15µM | – | –
CCN1C(=O)c2ccccc2Sc2ccc(NC(=O)Nc3ccc(Br)c(C)c3)cc21 | ? | – | · | ? | · | ·
CCOc1ccc(-n2c(SCc3nc(-c4ccccc4C)no3)nnc2-c2ccccc2)cc1 | – | – | · | ? | · | ·
Cc1ccc2c(c1)cc(C(=O)Nc1ccccc1C)n2C | ? | – | · | 1.16µM | · | ·
O=C(CCl)Nc1nccs1 | 2.6µM | – | – | 5.8µM | -62 | –
Cc1ccc(NC(=O)Nc2cc3c(cc2N2CCCCC2)n(C)c(=O)n3C)cc1Cl | 16µM | – | · | 7.3µM | · | ·
Cc1ccc(C)c(S(=O)(=O)c2nnn3c2nc(N2CCCC2)c2sccc23)c1 | 16.4µM | – | · | ? | · | ·
c1ccc2c(c1)Nc1ccccc1S2 | 5.3µM! | – | – | 34µM! | – | –
CC1CCN(CC(=O)c2ccc3c(c2)OCCO3)CC1 | – | – | – | – | – | –
C/C=C(\C)C(=O)N[C@@H](c1ccccc1)[C@@H](O)C(=O)O[C@H]1C[C@@]2(O)[C@@H](OC(=O)c3ccccc3)C3[C@](C)(C(=O)[C@H](OC(C)=O)C(=C1C)C2(C)C)[C@@H](O)C[C@H]1OC[C@@]31OC(C)=O (some centres undefined) | 0.013µM | – | – | 0.01µM | – | –
CCCCn1c(N)c(C(=O)OCC2CCCO2)c2nc3ccccc3nc21 (centres undefined) | 18.4µM | – | – | 18.4µM | – | –
CCCCCCOc1ccc(CN2CCN(CC)CC2)cc1 | ? | – | – | 23µM | ? | –
COc1ccc(C2/C=C\CN(C(=O)Oc3ccccc3)CC(=O)N2Cc2ccc(F)cc2)cc1 (centres undefined) | 20.6µM | – | – | ? | – | –
C=C(COC(C)=O)CC1CC(O)[C@]2(C)OC3CC4OC5C[C@]6(C)O[C@]7(C)CCC8OC9C[C@]%10(C)OC%11C(C)=CC(=O)OC%11CC%10OC9C[C@@H](C)C8OC7CC6O[C@]5(C)C/C=C\C4OC3CC2O1 (some centres undefined) | 23.1µM | – | – | ? | – | –
CCOc1ccc(-c2cc(C(=O)N3CCC4(CC3)OCCO4)c3ccccc3n2)cc1 | 5.17µM | · | – | ? | – | –
CCC1=Nc2cc(C(=O)N3CCC4(CC3)OCCO4)ccc2Sc2ccc(Br)cc21 | ? | – | – | ? | – | –
COc1ccc2c(c1)CC[C@@H]1[C@@H]2CC[C@]2(C)[C@@H](NCCCCCCN3C(=O)C=CC3=O)CC[C@@H]12 | ? | – | · | 22µM | · | ·
CC(=O)OC1C(=O)OCC23CCC4(C)OC4C2OC2CC(OC(=O)C=CC=CC(=O)OCCC1C)C3(C)C21CO1 (centres undefined) | 0.15µM | · | – | 0.021µM | -101 | –
O=C1NC(=O)C(=Cc2ccc3ccccc3c2)C(=O)N1 | – | – | – | – | ? | ·
CCc1ccc(NC(=O)c2ccc(F)c(S(=O)(=O)N3CCc4ccccc4C3)c2)cc1 | ? | – | · | 20.6µM | · | ·
O=C(NCc1ccc2c(c1)CCN2C(=O)c1ccccc1)Nc1cccc(C(F)(F)F)c1 | 15µM | – | · | ? | · | ·
COc1cc([C@@H]2c3cc4c(cc3[C@H](O)[C@H]3COC(=O)[C@@H]23)OCO4)cc(OC)c1OC | 0.0708µM | – | · | 0.0251µM | · | ·
SMILES | DT40 TDP1 CPT | TDP1 inh | Six1-Eya2 blk | DT40 TDP1 no CPT | IL-1B inflam inh | CtBP-E1A inh
CC(=O)c1ccc(OCC(=O)N2CCCC(N(C)Cc3ccccc3)C2)cc1 (centres undefined) | – | – | – | – | – | –
CCOc1ccc(-n2c(O)c(C=Nc3ccc(NC(C)=O)cc3)c(=O)[nH]c2=O)cc1 | – | · | – | – | – | ·
CCS(=O)(=O)Nc1ccc(C2=NN(C(=O)c3ccco3)C(c3ccc(Cl)o3)C2)cc1 (centres undefined) | ? | – | – | 23.1µM | -62.8 | –
COc1ccccc1Cn1c(SCC(=O)C(C)(C)C)nc2cc(C(=O)N3CCC4(CC3)OCCO4)ccc2c1=O | · | – | · | · | · | ·
C[C@]12CCC3C(CC[C@H]4C[C@@H](O)CC[C@]34C)C1=CC[C@@H]2O (some centres undefined) | – | · | – | ? | – | –
CC(N)[C@@H](O)c1ccccc1 (some centres undefined) | – | – | · | – | · | ·
CCc1ccc(CNC(=O)c2ccc3c(c2)N=C(C)c2cc(C)ccc2S3)cc1 | 12µM | – | · | 5.8µM | · | ·
COC(=O)C1=C(c2cc3ccccc3o2)C[C@@H]2CC[C@H]1N2C(=O)NCCO | – | · | – | – | – | –
Cc1ccc(C(C)C)c(OCC#CCN2CCCC2)c1 | – | – | – | ? | – | ·
CCCCC[C@H]1CCCCC[C@@H](O)C[C@H](O)[C@H](O)/C=C/C(=O)O1 | ? | · | – | ? | – | –
C[C@]12CC[C@H](O)C[C@H]1CC[C@@H]1[C@@H]2CC[C@]2(C)C(=O)CC[C@@H]12 | – | – | – | ? | – | –
CC1N(C)c2cc(NC(=O)c3ccco3)c(P(=O)(Nc3ccc([N+](=O)[O-])cc3)N3CCOCC3)cc2C1(C)C (centres undefined) | 4.6µM | – | – | 5.2µM | -55 | –
CN(C)c1ccc(/C=C/C=C/c2sc3ccccc3[n+]2C)cc1 | 0.92µM | – | – | 0.13µM | -90 | –
CN(c1ccccc1)P(=O)(N1CC1)N1CC1 | 2.6µM | · | – | 4.1µM | – | –
